The values below come from PubChem BioAssay AID1903 (Southern Research Specialized Biocontainment Screening …, 2009).

About 1,200 (0.39%) of roughly 310,000 compounds were called active. Only a sample is shown. Results with a measured potency or affinity are listed apart. Unmarked numbers belong to inactive results. How the calls were made is not given here.

The term inhibition denotes the drop in the measured response relative to a control, in per cent.

For this experiment, the target named is Large T antigen (Simian virus 40) (UniProt P03070). The experiment is described as follows: TAg ATPase/helicase activity blockers – biochemical (AID 1903). To be noted: SV40 large T antigen ATPase/helicase inhibition assay; at 20 µM; stronger effect = higher value.
Sequence of Large T antigen (Simian virus 40) (P03070 whole entry, looked up): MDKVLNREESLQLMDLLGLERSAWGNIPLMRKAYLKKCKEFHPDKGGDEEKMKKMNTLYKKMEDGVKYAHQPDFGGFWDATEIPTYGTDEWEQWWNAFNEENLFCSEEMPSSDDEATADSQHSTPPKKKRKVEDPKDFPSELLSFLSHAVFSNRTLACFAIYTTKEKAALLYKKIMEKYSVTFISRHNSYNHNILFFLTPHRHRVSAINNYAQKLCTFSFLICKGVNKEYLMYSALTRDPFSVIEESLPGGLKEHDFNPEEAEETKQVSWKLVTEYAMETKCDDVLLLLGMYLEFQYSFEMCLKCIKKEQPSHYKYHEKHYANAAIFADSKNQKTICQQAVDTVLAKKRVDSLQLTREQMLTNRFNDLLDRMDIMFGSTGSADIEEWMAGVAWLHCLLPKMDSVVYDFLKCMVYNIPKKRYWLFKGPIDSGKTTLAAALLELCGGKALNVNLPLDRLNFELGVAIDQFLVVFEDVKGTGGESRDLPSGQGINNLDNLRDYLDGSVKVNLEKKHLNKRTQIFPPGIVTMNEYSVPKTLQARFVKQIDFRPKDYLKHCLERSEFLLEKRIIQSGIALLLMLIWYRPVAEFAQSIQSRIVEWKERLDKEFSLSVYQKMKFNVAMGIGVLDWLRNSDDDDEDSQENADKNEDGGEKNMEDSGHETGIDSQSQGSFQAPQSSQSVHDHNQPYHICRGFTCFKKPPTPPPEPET
`CCN(Cc1ccccc1)C(=O)CCS(=O)(=O)c1ccc2c(c1)NC(=O)CO2`: the inhibition is 6.63%. On to `COc1cc(Cn2nnc3ccccc32)cc(Br)c1O`, for which the inhibition was 29.6%.

With `COc1cccc(/C=N/NC(=O)CCn2nnc3ccccc32)c1`, the inhibition was 9.43%. As for `COc1ccc(Cn2nnc3ccccc32)cc1`, the inhibition was 0.77%. Consider `COc1ccc(/C=N/NC(=O)C(C)n2nnc3ccccc32)cc1OC` (configuration not stated), for which the inhibition is -3.35%.

Take `COc1cccc(/C=N\NC(=O)Cn2nnc3ccccc32)c1O`: the inhibition is 34.8%. As for `COc1cccc(/C=N/NC(=O)C(C)n2nnc3ccccc32)c1` (configuration not stated), the figure is 23.4%; as for `COc1ccc(/C=N/NC(=O)CCn2nnc3ccccc32)cc1`, 3.72%; as for `CN(C)c1ccc(/C=N/NC(=O)Cn2nnc3ccccc32)cc1`, 14.7%. As for `O=C(Cn1ccc2ccccc2c1=O)NCC(=O)N1CCN(c2ccccc2F)CC1`, the figure is 5.42%; as for `CC(=O)Nc1ccccc1OC(C)C(=O)N1CC(C)CC(C)C1` (configuration not stated), 2.89%.

In the case of `CCOc1ccc(NC(=O)N2CCC(n3nnc4cc(C)ccc43)CC2)cc1`, the inhibition was -5.9%. As to `Cn1c(=O)cc(SCC(=O)Nc2ccccn2)c2ccccc21`, the inhibition was 18.7%.

With `COC(=O)c1ccccc1NC(=O)N1CCN(S(C)(=O)=O)CC1`, the inhibition was 5.14%.

For `CCNC(=S)N(CCc1ccccc1C)Cc1cc2cc(OC)c(OC)cc2[nH]c1=O`, the inhibition is 2.57%.

As for `COc1ccc(N(CC(=O)NCc2ccc(F)cc2)C(=O)c2snc(C(N)=O)c2N)cc1OC`, the inhibition was 5.71%.

`CSc1ccc(C#N)cc1NC(=O)c1cccnc1Cl`: the inhibition is 1.02%. Under `C/C(=N\NC(=O)Cn1ccc(C(F)(F)F)n1)c1ccc(N2CCOCC2)cc1` stands 5.06%; under `COc1cc(/C=N\NC(=O)Cn2nnc3ccccc32)cc(OC)c1OC`, 4.84%; under `COc1ccc(/C=N/NC(=O)CCc2c(C)n[nH]c2C)cc1O`, 33.9%.

With `COc1cc(/C=N/NC(=O)CCn2c3ccccc3c3ccccc32)ccc1O`, the inhibition is 13.3%. For the molecule `COc1ccc(/C=N/NC(=O)CCc2c(C)n[nH]c2C)cc1OC`, the inhibition is 0.79%.

In the case of `COc1ccc(/C=N/NC(=O)Cn2nnc3ccccc32)cc1OC`, the inhibition was 9.9%.

As for `COc1ccc(/C=N/NC(=O)CCn2nc(C)cc2C)cc1O`, the inhibition is 32.7%.

In the case of `COc1ccc(O)c(/C=N\NC(=O)CCn2nnc3ccccc32)c1`, the inhibition was 9.4%. Consider `CCOc1cc(/C=N/NC(=O)CCn2nc(C)cc2C)ccc1O`, for which the inhibition was 33.9%. For the molecule `CC1CCCN(C(=O)N2c3ccccc3Sc3ccccc32)C1` (configuration not stated), the inhibition is 6.24%.
